These results are taken from PubChem BioAssay (Tox21).

A number with no mark means an inactive call. Records with an inconclusive call do not appear. The source made the active and inactive calls. Unless noted, calls come from the whole dose curve; as a rule, active = well fitted curve in the direction sought with a large enough effect in the repeat runs; inconclusive = weak or mixed curves; inactive = flat fitted curve, though single readings scatter.

Experiment [1] in a line: qHTS assay to test for compound auto fluorescence at 535 nm (green) in HEK293 cells (AID 720680).
Experiment [2] in a line: qHTS assay to test for compound auto fluorescence at 460 nm (blue) in HEK293 cell free culture (AID 720681). A digest of the protocol:
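Blue fluorescence (Ex 405/Em 460 nm, triamterene-equivalent) was read immediately after pin transfer of compound or DMSO into medium (DMEM, 10% FBS) without cells.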
In general terms: In qHTS, concentration-response curves come from the screen itself.

Experiment [3] is described as follows: qHTS assay to test for compound auto fluorescence at 535 nm (green) in HEK293 cell free culture (AID 720682). A digest of the protocol: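 Green-channel intensity (Ex/Em 485/535 nm) was recorded from compound-treated wells containing only DMEM with 10% FBS. Fluorescein provided the equivalency standard.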
A short description of experiment [4]: qHTS assay to test for compound auto fluorescence at 460 nm (blue) in HepG2 cell free culture (AID 720685). The procedure, abridged:
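Cell-free plates of MEM plus 10% FBS received 23 nL compound or DMSO vehicle; blue-channel (405/460 nm) intensity scored against triamterene as reference fluorophore.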

Experiment [5] can be described thus: qHTS assay to test for compound auto fluorescence at 535 nm (green) in HepG2 cell free culture (AID 720686).
Experiment [6] in a line: qHTS assay to test for compound auto fluorescence at 460 nm (blue) in HepG2 cells (AID 720687). A digest of the protocol:
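Blue-channel autofluorescence (Ex/Em 405/460 nm, triamterene-equivalent) was measured after 1 hr compound exposure at 37 C, 5% CO2. Cells were HepG2, plated overnight at 37 C in MEM plus 10% FBS.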

For experiment [7], the target named is Glucocorticoid receptor (Homo sapiens) (UniProt P04150). Nature of the experiment: qHTS assay to identify small molecule agonists of the glucocorticoid receptor (GR) signaling pathway (AID 720691; active = well fitted activation curve with a large enough effect in the signal ratio in the repeat runs, not every such curve was filed as active; the % refers to the signal ratio). The procedure, abridged:
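Cells: GR-bla HeLa, endogenous GR with stably integrated GRE-beta-lactamase reporter. Treatment 18 h, 37 C, compounds delivered in DMSO. Detection via LiveBLAzer B/G FRET substrate, 2 h RT, fluorescence intensity.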

A short description of experiment [8]: qHTS assay to test for compound auto fluorescence at 590 nm (red) in HepG2 cell free culture (AID 720684). A digest of the protocol:
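Cell-free; medium MEM + 10% FBS; compound or DMSO added by pintool; read Ex 540/Em 590 nm; Rose Bengal sodium as red reference fluorophore.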

The target of experiment [9] is Glucocorticoid receptor (Homo sapiens) (UniProt P04150). The experiment can be described thus: qHTS assay to identify small molecule antagonists of the glucocorticoid receptor (GR) signaling pathway (AID 720692; active = well fitted inhibition curve with a large enough effect in the signal ratio in the repeat runs, not every such curve was filed as active; the % refers to the signal ratio; note: potency is the fitted concentration of half-maximal effect). The procedure, abridged: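 Quantitative HTS in antagonist format: HeLa cells expressing endogenous GR and a stably integrated GRE-bla reporter, stimulated with 5 nM dexamethasone (final) alongside test compounds for 18 h.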
% is set by controls: 0 for no effect and ±100 for the full control effect.

Sequence of Glucocorticoid receptor (Homo sapiens) (P04150 whole entry, looked up): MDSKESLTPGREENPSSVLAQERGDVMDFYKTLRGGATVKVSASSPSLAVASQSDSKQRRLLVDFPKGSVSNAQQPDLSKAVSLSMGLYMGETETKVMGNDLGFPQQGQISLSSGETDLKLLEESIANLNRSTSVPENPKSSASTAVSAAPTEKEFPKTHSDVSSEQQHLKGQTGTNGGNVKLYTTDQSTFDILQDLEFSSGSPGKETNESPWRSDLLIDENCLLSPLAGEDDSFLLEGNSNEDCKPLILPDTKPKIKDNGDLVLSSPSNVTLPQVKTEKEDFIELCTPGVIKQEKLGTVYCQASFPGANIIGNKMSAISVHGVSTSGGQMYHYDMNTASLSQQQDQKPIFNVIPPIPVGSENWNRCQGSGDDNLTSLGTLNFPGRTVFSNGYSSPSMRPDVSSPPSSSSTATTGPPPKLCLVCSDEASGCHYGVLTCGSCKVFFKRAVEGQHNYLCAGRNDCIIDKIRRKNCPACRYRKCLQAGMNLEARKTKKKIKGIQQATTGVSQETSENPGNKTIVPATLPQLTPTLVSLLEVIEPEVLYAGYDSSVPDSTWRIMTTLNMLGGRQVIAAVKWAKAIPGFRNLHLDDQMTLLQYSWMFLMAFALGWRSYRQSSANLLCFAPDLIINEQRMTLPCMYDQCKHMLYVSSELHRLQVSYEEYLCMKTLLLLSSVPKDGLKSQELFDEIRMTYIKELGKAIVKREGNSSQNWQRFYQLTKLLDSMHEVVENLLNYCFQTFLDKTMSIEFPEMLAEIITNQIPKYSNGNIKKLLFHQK

With `CCCCCCCCCCCC[N+](C)(C)CC(=O)[O-]`, the call in experiment [1], in experiment [3] and in [5] was inactive. Moreover, the Potency entry in [2], in experiment [4], in experiment [6] and in experiment [7] was “inactive” each time.

`CCc1cccc(N(C)C(N)=Nc2cccc3ccccc23)c1`: the compound was called inactive in [1], in experiment [3], in [8] and in [5]. Further, the Potency entry in [2], in [4], in experiment [6], in [7] and in experiment [9] was “inactive” each time.

Consider `Cc1ccc(S)cc1`, for which the outcome in experiment [1], in experiment [3], in experiment [8] and in [5] was inactive. Further, the Potency entry in [2] and in [6] was “inactive” throughout.

On to `CCCCCCCC/C=C\CCCCCCCC(=O)OC(CO)CO`, for which the outcome in [1], in [3] and in [8] was inactive. Further, the Potency entry in [2] and in experiment [6] was “inactive” throughout.

As for `CCCOC(=O)c1ccc(C(=O)OCCC)nc1`, the compound was called inactive in experiment [1], in experiment [3], in experiment [8] and in [5]. The Potency entry in experiment [2], in experiment [4], in experiment [6] and in experiment [9] was “inactive” each time.

For the compound `CC1=CC(O)CC(C)(C)C1` (stereo not drawn), the compound was called inactive in experiment [1], in experiment [3], in experiment [8] and in experiment [5]. Also, the Potency result in [2], in experiment [4], in [6], in experiment [7] and in experiment [9] was “inactive” each time.

As to `C/C=C(\C)C(=O)OCCC(C)CCC=C(C)C` (stereo not drawn), the outcome in experiment [1], in [3], in [8] and in [5] was inactive. Moreover, the Potency entry in experiment [2], in experiment [4], in experiment [6], in experiment [7] and in [9] was “inactive” each time.

For `CCC(C)=O`, the compound was classed as inactive in experiment [1], in [3], in [8] and in experiment [5]. The Potency result in experiment [2], in experiment [4], in experiment [6] and in experiment [7] was “inactive” in each case.

For the compound `CCNC(=O)N1CCN(CCCC(c2ccc(F)cc2)c2ccc(F)cc2)CC1`, the compound was classed as inactive in experiment [1], in experiment [3], in experiment [8] and in experiment [5]. The Potency entry in experiment [2], in [4], in experiment [6] and in experiment [7] was “inactive” throughout.

As to `CCC(C)(C)C1CCC(O)CC1` (stereo not drawn), the outcome in experiment [1], in experiment [3], in experiment [8] and in experiment [5] was inactive. Besides, the Potency result in [2], in experiment [4] and in experiment [6] was “inactive” each time.

In the case of `Cc1ccnc2ccccc12`, the compound was classed as inactive in experiment [1], in experiment [3] and in experiment [5]. Further, the Potency result in experiment [2], in experiment [4], in experiment [6], in experiment [7] and in experiment [9] was “inactive” throughout.

As for `CO[C@@]12[C@H](COC(N)=O)C3=C(C(=O)C(C)=C(N)C3=O)N1C[C@@H]1N[C@@H]12`, the call in experiment [1], in [3], in experiment [8] and in [5] was inactive. Besides, the Potency result in experiment [2], in experiment [4], in experiment [6] and in experiment [7] was “inactive” throughout. The Potency in experiment [9] was 21.3 µM (active).

As for `CCCCN(CCCC)CCCOC(=O)c1ccc(N)cc1`, the fluorescence, % of fluorescein in experiment [1] is 0.0466% [at 18.6 µM]. The fluorescence, % of fluorescent control in experiment [2] was -0.0006% [at 18.6 µM]; in [4] it was 0.138% [at 18.6 µM]; in [6] it was -0.0696% [at 18.6 µM]. In addition, the activity change in experiment [3] is -0.0464% [at 18.6 µM]. Besides, in experiment [8], the fluorescence, % of Rose Bengal is 0.0643% [at 18.6 µM]. In [5], the fluorescence, % of fluorescein control was -0.0572% [at 18.6 µM]. The Potency entry in experiment [7] and in [9] was “inactive” each time.

As for `CC1(C)C(=O)N(Br)C(=O)N1Cl`, the call in [1], in [3] and in experiment [5] was inactive. Besides, the Potency entry in experiment [2], in experiment [4] and in [6] was “inactive” in each case.

In the case of `Cc1oncc1C(=O)Nc1ccc(C(F)(F)F)cc1`, the result in experiment [1], in experiment [3], in experiment [8] and in experiment [5] was inactive. The Potency result in experiment [2], in experiment [4], in experiment [6] and in [9] was “inactive” throughout.

On to `CC(Cl)C(Cl)Cl` (stereo not drawn), for which the outcome in experiment [1], in experiment [3], in experiment [8] and in experiment [5] was inactive. Moreover, the Potency entry in experiment [2], in experiment [4], in experiment [6], in [7] and in experiment [9] was “inactive” each time.

As to `O=C(CS)OCCOC(=O)CS`, the outcome in experiment [1], in experiment [3], in experiment [8] and in experiment [5] was inactive. Also, the Potency entry in experiment [2] and in experiment [6] was “inactive” each time.

Turning to `Cc1cc(O)c2c(O)c3c(O)cccc3cc2c1`, the outcome in experiment [1] and in experiment [3] was inactive. Further, the Potency result in experiment [2], in [4], in experiment [6] and in experiment [7] was “inactive” throughout.

For the compound `CCCCCCCCCCCCCCCCBr`, in experiment [1], the fluorescence, % of fluorescein was -0.0178% [at 18.6 µM]. In addition, the fluorescence, % of fluorescent control is 0.102% [at 18.6 µM] in [2], -0.0045% [at 18.6 µM] in experiment [4] and -0.0027% [at 18.6 µM] in experiment [6]. In [3], the activity change is 0.0082% [at 18.6 µM]. In addition, the fluorescence, % of fluorescein control in experiment [5] was 0.0028% [at 18.6 µM].

In the case of `CC(COc1ccc(C(C)(C)C)cc1)OS(=O)OCCCl` (stereo not drawn), the result in [1], in experiment [3], in [8] and in experiment [5] was inactive. The Potency result in [2], in experiment [4] and in experiment [6] was “inactive” each time.

On to `Cc1oc(C)c(C(=O)Nc2ccccc2)c1C`, for which the compound was classed as inactive in [1], in [3], in [8] and in experiment [5]. The Potency entry in experiment [2], in experiment [4], in experiment [6] and in experiment [7] was “inactive” throughout.

Turning to `CCCCCCCC/C=C\CCCCCCCC(=O)OC`, the call in [1], in [3], in experiment [8] and in [5] was inactive. Further, the Potency result in experiment [2], in experiment [4] and in experiment [6] was “inactive” in each case.

Consider `CCN(CC)CCNC(=O)c1ccc(NC(C)=O)cc1`, for which the call in [1], in experiment [3], in experiment [8] and in [5] was inactive. Further, the Potency result in experiment [2], in experiment [6], in experiment [7] and in experiment [9] was “inactive” in each case.
